Reference: the supplement of paper PMC10338343
± gives the standard deviation. In all, about 8,200 sequences were measured (“pre-steady-state target cleavage rate”: median about 0.024, highest 2% from about 1.3 on). The full list was thinned out, with the highest values kept by preference.

Test system: MIWI (PIWIL1) piRISC loaded with L1MC piRNA (30 nt)
Experiment: pre-steady-state target cleavage rate (min^-1); MIWI and MILI are mouse PIWI proteins and EfPiwi is from a freshwater sponge; tags in brackets are library labels; higher = faster piRNA-guided slicing of the target
Conditions: guide: L1MC piRNA 5'p-UAACUAAAUACUAUGCAAGCUGUAGGUCCU
Procedure, shortened: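 A burst-and-steady-state fit was used to obtain the pre-steady-state cleavage rate. The input data were sequencing reads of uncleaved targets, normalised to depth and to weakly complementary targets, from a […] transcribed, DNA-blocked target RNA library mixed with 1 nM active affinity-purified piRISC holding one synthetic guide, with or without 500 nM GTSF1 partner protein, in HEPES–potassium acetate buffer at 33 °C for 0–8 or 0–960 min. Three trials were pooled and k3 was capped at 0.0001 min^-1.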

[1] = auxiliary factor: 500 nM mouse GTSF1
[2] = auxiliary factor: none (no GTSF1)
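Also: 1 nM active piRISC with 0.1 nM target library at 33 °C single turnover.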

Sequence | pre-steady-state target cleavage rate [1] | pre-steady-state target cleavage rate [2]
AGGACCUACAGUUUGCAUAGUAUUUAGUUA | 1.25 ± 0.073 | 0.0653 ± 0.0093
AGGACCUACUGCAUGCAUAGUAUUUAGUUA | 1.3 ± 0.06 | 0.0566 ± 0.01
UCCUCCUGCAGCUUGCAUAGUAUUUAGUUA | 1.1 ± 0.053 | 0.0513 ± 0.0088
UCCAGCUACACCUUGCAUAGUAUUUAGUUA | 0.797 ± 0.034 | 0.0443 ± 0.0068
UCCACCUACAGACUUGCAUAGUAUUUAGUUA | 0.606 ± 0.06 | 0.0272 ± 0.0043
UCCUGCUUCAGCUUGCAUAGUAUUUAGUAA | 0.537 ± 0.036 | 0.0275 ± 0.0068
AGGACCUACACUUGCAUAGUAUUUAGUUA | 1.15 ± 0.043 | 0.0736 ± 0.016
UGGAGGAACAGCUUGCAUAGUAUUUAGUUA | 1.26 ± 0.049 | 0.0795 ± 0.015
AGGACCUAGCAGCUUGCAUAGUAUUUAGUUA | 1.21 ± 0.073 | 0.0735 ± 0.015
UCGACCUACAGCUUGCAUAGUAUUGAGUUA | 0.499 ± 0.042 | 0.0477 ± 0.0089
UCGACCUACAGCUUGUAUAGUAUUUAGUUA | 1.7 ± 0.074 | 0.0725 ± 0.015
UGGACCUACAGCUUGCAAAGUAUAUAGUUA | 0.895 ± 0.057 | 0.0204 ± 0.0062
AGGACUUACAGCUUGCAUAGUAUUUAGUUA | 1.39 ± 0.064 | 0.0831 ± 0.012
AGGACCUAGAGCUUGCAUAGUAAUUAGUUA | 0.747 ± 0.047 | 0.0277 ± 0.0076
ACCACCUACAGCUUGCAUAGUAUUUAGUUA | 1.16 ± 0.056 | 0.0927 ± 0.017
AGGACCUACAGCUUGCAUAGUUAAAUCAAA [g10:g30:cont:t1A] | 0.159 ± 0.046 | –
UGGACCUUCAGCUUGCUUAGUAUUUAGUUA | 1.49 ± 0.09 | 0.0441 ± 0.011
UCCACCUACAGCUUGCAUAGUAUUUUCUAA | 0.361 ± 0.048 | –
UCCACGUACAGCUUGCUUAGUAUUUAGUUA | 1.31 ± 0.058 | 0.0408 ± 0.0091
UCCUGGUACAGCUUGCAUAGUUUUUAGUAA | 0.177 ± 0.037 | 0.0195 ± 0.0054
UCGACCUACAGCUUGCAUAGUAUUUAGAUA | 0.564 ± 0.043 | 0.0299 ± 0.0074
UCCUCCUUCAGCUUGCAUAGUAUUUAGUAA | 0.717 ± 0.04 | 0.0202 ± 0.0041
UGGACCUACAGCUUGCAUAGUAUUUAGUCA | 0.934 ± 0.05 | 0.0559 ± 0.011
AGGACCUACAGCUUGACAUAGUAUUUAGUUA | 1.07 ± 0.093 | 0.0105 ± 0.0047
UCGACGUACAGCUUGCAAAGUAUUUAGUUA | 1.26 ± 0.043 | 0.0364 ± 0.0077
UCCUGGUACAGCUUGCAUAGUAUUAUGAAA | 0.119 ± 0.037 | –
UCCACGUACAGCUAGCAUAGUAUUUAGUUA | 0.815 ± 0.028 | 0.0177 ± 0.0033
UGGACCUACCGCUUGCAUAGUAUUUAGUUA | 1.57 ± 0.11 | 0.0558 ± 0.0098
UUGACCUACAGCUUGCAUAGUAUUUAGUUA | 1.16 ± 0.061 | 0.0724 ± 0.012
